Compound activity from PubChem.
Marburg entry = qHTS for Inhibitors of binding or entry into cells for Marburg Virus; Marburg virus pseudotype entry/binding inhibition, cell-based; Potency, µM (titrated, usually from 49.2 µM), most hits filed as inhibitors; 18,000 compounds, 6.5% hits; AID 720532, 2013
Lassa entry = qHTS for Inhibitors of binding or entry into cells for Lassa Virus; Lassa virus pseudotyped entry inhibition, cell-based qHTS; Potency, µM (highest dose often 49.2 µM), actives largely listed as inhibitors; 18,000 compounds, 4.1% hits; AID 720533, 2013
Hits are given with their value; - = inactive; ? = inconclusive; . = no result shown; ! = repeats disagree; [ ] = another dose, or the depositor's remark. Hits are enriched below; roughly 7.1% of the tested compounds scored in any of these assays. Calls follow the shape of the full dose curve; tested in HEK293 cells.

SMILES	Marburg entry	Lassa entry
CN(C)CC/C=C1/c2ccccc2Sc2ccc(Cl)cc21	17.8µM	?
COc1ccccc1N1CCN(c2nc(CNC(=O)C3CC34CCCC4)nc3ccccc23)CC1 (configuration not stated)	?	31.6µM
CC(=O)C1=C(C)N(CCC=Cc2ccccc2)C(=O)NC1c1ccccc1 (configuration not stated)	?	-[8.59 µM]
CCCNCC(O)COc1ccccc1C(=O)CCc1ccccc1 (configuration not stated)	7.08µM	?
COCC=CC1=CC2=CC(=O)C(C)(OC(=O)c3cnc4ccccc4n3)C(=O)C2=CN1Cc1ccc(OC)cc1 (configuration not stated)	-[8.59 µM]	-[8.59 µM]
NC(=O)[C@@H]1C[C@]2(NC(=O)NC2=O)c2cc(F)ccc2O1	-	-
COC(=O)[C@H]1Cc2c([nH]c3ccccc23)CN1C(=O)COc1ccc2c(C)cc(=O)oc2c1	-	-
C[C@]12C[C@@](C)(C=C1C=Cc1ccc(F)cc1)C(=O)C[C@H]2c1ccc(F)cc1	-[8.59 µM]	.
C=CCCCN1C=C(C(=O)OCC)C(c2ccccc2)NC1=O (configuration not stated)	-[8.59 µM]	-[8.59 µM]
COC(=O)C1=C(C)N(CC2CC2)C(=NCCc2cccnc2)NC1c1ccccc1 (configuration not stated)	-[8.59 µM]	-[8.59 µM]
Cc1cc(C)cc([C@H]2C[C@]34CN(Cc5ccccc5)[S+](=O)([O-])[C@@H]3C[C@@H]2O4)c1	-	-
Cc1ccc(OCC(O)C(C)NC(C)C)c2c1CCC2 (configuration not stated)	12.6µM	?
CN(C)CCC=C1c2ccccc2CCc2ccccc21	10µM	?
O=C(NCCN1CCOCC1)c1cnn(-c2ncc3c(n2)-c2ccccc2CC3)c1C1CC1	?	-
CN[C@@H]1C[C@@]2(C)O[C@@H]([C@@H]1OC)n1c3ccccc3c3c4c(c5c6ccccc6n2c5c31)C(=O)NC4	?	1µM
COc1ccc2c3c1O[C@H]1C(=O)CC[C@@]4(O)C(C2)N(CC2CC2)CCC314 (some centres not stated)	?	-
OCCN1CCN(CCCN2c3ccccc3C=Cc3ccccc32)CC1	11µM	25µM!
O=C1CCCC2=C1[C@H]1O[C@](CCCCN3C(=O)c4ccccc4C3=O)(Cc3ccccc31)O2	-[8.59 µM]	-[8.59 µM]
CCC(C)CN1C(=O)NC(c2ccccc2)C(C(=O)OC)=C1C (configuration not stated)	-[8.59 µM]	.
CC#CCN1c2ccccc2[C@]23CCC(=O)N(Cc4cccc(C(F)(F)F)c4)C2=NC(C(=O)OC)=C(C(=O)OC)[C@H]13	-[8.59 µM]	-[8.59 µM]
COc1ccccc1N1CCN(C[C@@H](C(=O)NC(C)(C)C)c2ccccc2)CC1	-	-
CCC1(C2CCN(Cc3cccc4ccccc34)CC2)NC(=O)N(Cc2ccc3c(c2)OCO3)C1=O (configuration not stated)	?	-
CC(C)c1nc(CN(C)C(=O)N[C@H](C(=O)N[C@@H](Cc2ccccc2)C[C@H](O)[C@H](Cc2ccccc2)NC(=O)OCc2cncs2)C(C)C)cs1	?	7.08µM!
Cc1ccc2[nH]nc(C(=O)N3CCOc4ccc(CN5CCc6sccc6C5)cc4C3)c2c1	?	-
Cc1nc2ccccc2nc1CN1CCOc2ccc(C3(O)CCN(c4ccccc4F)CC3)cc2C1	-	?
SMILES	Marburg entry	Lassa entry
COc1cccc([C@H]2Oc3ccc(OC)cc3C(=NO[C@H](C)CN3CCCc4nc(C)c(C)cc43)[C@H]2O)c1	?	-[8.59 µM]
CNCCCCOc1ccccc1Cc1ccccc1	7.1µM	?
C=C1C(=O)OC2C1CC/C(C)=C/CCC1(C)OC21 (configuration not stated)	?	11.2µM
Cc1ccccc1OC[C@H](O)CO	-	-
COC(=O)C1=C(C)N(Cc2ccccc2)C(=NCCCCO)NC1c1cccc(F)c1 (configuration not stated)	-[8.59 µM]	.
Cc1ccc(S(=O)(=O)N[C@@H](Cc2ccccc2)C(=O)CCl)cc1	?	35.5µM
CC1=CC(=C(c2ccc(N)cc2)c2ccc(N)cc2)C=CC1=N	?	7.9µM
O=C(NCCc1ccccn1)c1cnn(-c2ncc3c(n2)-c2ccccc2CC3)c1C1CC1	-	-
CCOC(=O)OC[C@H]1O[C@H](c2cc(C)cc(C)c2)C=C[C@H]1OC(=O)OCC	-[8.59 µM]	-[8.59 µM]
O=S1(=O)CC(N2CCN(CCO)CC2)CN1CCc1ccccc1 (configuration not stated)	-	-
CCN(CC)CCOc1ccc2nc(N(C)C)sc2c1	-	-
C[C@@H]1C[C@@H]([C@@H](C)CC2CC(=O)NC(=O)C2)C(=O)[C@@H](C)C1	5µM	4.5µM
C[C@H]1C[C@@H](C)C(=O)[C@@H]([C@H](O)CC2CC(=O)NC(=O)C2)C1	1.1µM	3.5µM
